{"source": "PubChem BioAssay (Tox21)", "note": "A number with no mark means an inactive call. Calls of active or inactive are those of the source. Calls come from the whole dose curve. % is set by controls: 0 for no effect and ±100 for the full control effect."}
{"assay": "qHTS assay to identify small molecule agonists of the sonic hedgehog signaling (Shh) pathway (AID 1259368); note: nearly all actives have a fitted effect of over 15% in size", "conditions": "NIH/3T3 Gli1-Luc reporter, luciferase, 24 h, stronger effect = higher value; series mostly up to 92.4 µM; activity change: at the top concentration", "outline": "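NIH/3T3-derived 3T3Gli1-Luc cells carrying a stably integrated Gli1 response element–firefly luciferase reporter were plated, left 4 hr at 37 C, then given compounds in DMSO for 24 hr. Luminescence was read 30 min after adding luciferase reagent.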"}
{"compound": "CCOC(=O)Nc1ccc(NCc2ccc(F)cc2)nc1N", "activity change": "0.557% [at 42.5 µM]"}
{"compound": "CCCCC(CC)COC(=O)c1ccccc1O", "note": "(stereo not given)", "activity change": "0.0132% [at 42.5 µM]"}
{"compound": "O=C1NC(=O)[C@@]2(CCOc3ccc(F)cc32)N1", "activity change": "-0.494% [at 42.5 µM]"}
{"compound": "NC(=O)Nc1ccccc1", "activity change": "-0.0238%"}
{"compound": "CC/C=C\\CC/C=C/C(OCC)OCC", "activity change": "6.83%"}
{"compound": "CCO/C([O-])=N/c1c[n+](N2CCOCC2)no1", "activity change": "0.698% [at 42.5 µM]"}
{"compound": "COC(=O)C1=C(C)NC(C)=C(C(=O)OC)C1c1ccccc1[N+](=O)[O-]", "outcome": "inactive"}
{"compound": "CC/C=C\\CCOC(C)=O", "activity change": "0.165%"}
{"compound": "CC(C)=CCCC(C)CC(=O)O", "note": "(stereo not given)", "activity change": "0.733%"}
{"compound": "COC(C)(C)CCCC(C)CC=O", "note": "(stereo not given)", "activity change": "0.042%"}
{"compound": "O=C[C@H](O)[C@@H](O)[C@H](O)[C@H](O)CO", "activity change": "-2.42%"}
{"compound": "O=c1[nH]c(=O)n([C@H]2C[C@H](O)[C@@H](CO)O2)cc1I", "activity change": "0.0968% [at 42.5 µM]"}
{"compound": "CCCCOCCOCCOCCCC", "activity change": "0.491%"}
{"compound": "CC(C)CCCC(C)N", "note": "(stereo not given)", "activity change": "0.0989% [at 42.5 µM]"}
{"compound": "O=c1n(CCO)c(=O)n(CCO)c(=O)n1CCO", "outcome": "inactive"}
{"compound": "CCCCCCCCCCCCCCCCC", "activity change": "-1.22%"}
{"compound": "CCC(=O)OC(C)c1ccccc1", "note": "(stereo not given)", "activity change": "0.37%"}
{"compound": "Nc1c[n+](N2CCOCC2)no1", "activity change": "0.153% [at 42.5 µM]"}
{"compound": "CC(C)NCC(O)c1ccc(NS(C)(=O)=O)cc1", "note": "(stereo not given)", "activity change": "-0.838%"}
{"compound": "CC1(C)CO[C@@H](CC(=O)O)CN1", "activity change": "0.393% [at 42.5 µM]"}
{"compound": "C1CN(CCOCCN2CCOCC2)CCO1", "activity change": "0.614%"}
{"compound": "O=C1CCCCCCCCCCCN1", "outcome": "inactive"}
{"compound": "CCCN(CCC)CCc1cccc2c1CC(=O)N2", "activity change": "0.239% [at 42.5 µM]"}
{"compound": "CCOC(=O)C(=O)OCC", "activity change": "0.192%"}
{"compound": "CCOC(=O)c1cccc(N)c1", "activity change": "-0.256% [at 42.5 µM]"}
{"compound": "COc1cc(C(=O)N2CCCCCCC2)cc(OC)c1OC", "activity change": "0.023% [at 42.5 µM]"}
{"compound": "Cc1cc2c(cc1S(N)(=O)=O)S(=O)(=O)CCC2", "activity change": "-0.723% [at 42.5 µM]"}
{"compound": "C[C@H](NC(CCc1ccccc1)C(=O)O)C(=O)N1CCC[C@H]1C(=O)O", "note": "(stereo not given in full)", "activity change": "-0.553% [at 42.5 µM]"}
{"compound": "COc1ccccc1OCC(O)CN1CCN(CC(=O)Nc2c(C)cccc2C)CC1", "note": "(stereo not given)", "activity change": "1.01% [at 42.5 µM]"}
{"compound": "CN1CCC(=C2c3ccccc3CC(=O)c3sccc32)CC1", "activity change": "-0.794% [at 42.5 µM]"}
{"compound": "COCCCOCCCOC", "activity change": "-1.83%"}
{"compound": "Nc1cc(=O)[nH]c(N)n1", "activity change": "0.122% [at 42.5 µM]"}
{"compound": "NC(=O)c1cn(Cc2c(F)cccc2F)nn1", "activity change": "0.0982% [at 42.5 µM]"}
{"compound": "CO/N=C(/C(=O)N[C@@H]1C(=O)N2C(C(=O)OCOC(=O)C(C)(C)C)=C(C)CS[C@H]12)c1csc(N)n1", "activity change": "0.128% [at 42.5 µM]"}
{"compound": "CCCCCCCCCCCCCC=O", "activity change": "-0.008% [at 8.39 µM]"}
